According to PubChem BioAssay (NCATS):
Inconclusive results are not listed. The source made the active and inactive calls. Calls come from the whole dose curve; as a rule, active = well fitted cell-killing curve with a large enough effect; inconclusive = small, poorly fitted or top-dose-only effect, or effect the other way; inactive = flat fitted curve, though single readings scatter.

What was measured:
Test in all cases: Primary qHTS to identify gynecologic anti-cancer compounds using libraries of approved drugs and bioactive compounds (AID 1345084); note: nearly all actives have a fitted effect of over 55% in size
C33A = settings: Gynecologic cancer cell panel viability, ATPlite luminescence, 48 h; series mostly up to 57.5 µM
Procedure, shortened: (§1)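 Measured: luminescence after ATPlite addition (15 min, RT). Exposure: 48 h, 37 C, 5% CO2.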

CAOV3 = settings: Gynecologic cancer cell panel viability, ATPlite luminescence, 48 h; series mostly up to 57.5 µM
Procedure, shortened: as §1

CASKI = settings: Gynecologic cancer cell panel viability, ATPlite luminescence, 48 h; series mostly up to 57.5 µM
Procedure, shortened: as §1

Es-2 = settings: Gynecologic cancer cell panel viability, ATPlite luminescence, 48 h; series mostly up to 57.5 µM
Procedure, shortened: as §1

HeLa = settings: Gynecologic cancer cell panel viability, ATPlite luminescence, 48 h; series mostly up to 57.5 µM
Procedure, shortened: as §1

Hek293T = settings: Gynecologic cancer cell panel viability, ATPlite luminescence, 48 h, control line for the selectivity index; series mostly up to 57.5 µM
Procedure, shortened: as §1

JEG-3 = settings: Gynecologic cancer cell panel viability, ATPlite luminescence, 48 h; series mostly up to 57.5 µM
Procedure, shortened: as §1

OV90 = settings: Gynecologic cancer cell panel viability, ATPlite luminescence, 48 h; series mostly up to 57.5 µM
Procedure, shortened: as §1

SKOV3 = settings: Gynecologic cancer cell panel viability, ATPlite luminescence, 48 h; series mostly up to 57.5 µM
Procedure, shortened: as §1

Tov-21-G = settings: Gynecologic cancer cell panel viability, ATPlite luminescence, 48 h; series mostly up to 57.5 µM
Procedure, shortened: as §1

Tov112D = settings: Gynecologic cancer cell panel viability, ATPlite luminescence, 48 h; series mostly up to 57.5 µM
Procedure, shortened: as §1

PA-1 = settings: Gynecologic cancer cell panel viability, ATPlite luminescence, 48 h; series mostly up to 57.5 µM
Procedure, shortened: as §1
% is set by controls: 0 for no effect and ±100 for the full control effect.

CC(=O)O[C@@H]1[C@@H](OC(=O)/C=C/c2ccccc2)[C@@H](OC(C)=O)[C@H](O[C@H]2[C@@H]3C=CO[C@@H](O[C@@H]4O[C@H](CO)[C@@H](O)[C@H](O)[C@H]4O)[C@@H]3[C@@]3(CO)O[C@@H]23)O[C@H]1C
inactive: Potency (C33A) | Potency (CAOV3) | Potency (CASKI) | Potency (Es-2) | Potency (HeLa) | Potency (Hek293T) | Potency (JEG-3) | Potency (OV90) | Potency (SKOV3) | Potency (Tov-21-G) | Potency (Tov112D)

C/C=C/C=C/C(O)=C1\C(O)=C(C)C(=O)[C@@]2(C)OC(=O)[C@@](C)(NC(=O)/C=C/C(=O)O)[C@@H]12
inactive: Potency (C33A) | Potency (CAOV3) | Potency (CASKI) | Potency (Es-2) | Potency (HeLa) | Potency (Hek293T) | Potency (JEG-3) | Potency (OV90) | Potency (SKOV3) | Potency (Tov-21-G) | Potency (Tov112D)

C[C@@H]1CC[C@]2(C(=O)O)CC[C@]3(C)C(=CCC4[C@@]5(C)C[C@@H](O)[C@H](O)[C@@](C)(CO)C5CC[C@]43C)C2[C@]1(C)O (some centres undefined)
inactive: Potency (C33A) | Potency (CAOV3) | Potency (CASKI) | Potency (Es-2) | Potency (HeLa) | Potency (Hek293T) | Potency (JEG-3) | Potency (OV90) | Potency (PA-1) | Potency (Tov-21-G) | Potency (Tov112D)

CC(=O)C1=C(C)N(c2cccc(C(F)(F)F)c2)C(=O)N[C@H]1c1ccc(C#N)nc1
inactive: activity change, negative = cytotoxicity (C33A) 16.9% [at 11.6 µM] | activity change, negative = cytotoxicity (CAOV3) 8.36% [at 11.6 µM] | activity change, negative = cytotoxicity (CASKI) 11.8% [at 11.6 µM] | activity change, negative = cytotoxicity (Es-2) 6.68% [at 11.6 µM] | activity change, negative = cytotoxicity (HeLa) 11% [at 11.6 µM] | activity change, negative = cytotoxicity (Hek293T) -1.04% [at 11.6 µM] | activity change, negative = cytotoxicity (JEG-3) -3.38% [at 11.6 µM] | activity change, negative = cytotoxicity (OV90) 5.76% [at 11.6 µM] | activity change, negative = cytotoxicity (SKOV3) 12.1% [at 11.6 µM] | activity change, negative = cytotoxicity (Tov-21-G) 3.34% [at 11.6 µM] | activity change, negative = cytotoxicity (Tov112D) -8.52% [at 11.6 µM]

COCCOc1cnc2ccn([C@H](C)c3nnc4c(F)cc(-c5cnn(C)c5)cn34)c(=O)c2c1
inactive: Potency (C33A) | Potency (CAOV3) | Potency (CASKI) | Potency (Es-2) | Potency (HeLa) | Potency (Hek293T) | Potency (JEG-3) | Potency (OV90) | Potency (SKOV3) | Potency (Tov-21-G) | Potency (Tov112D)

C=C1CCC2C(C)(C)CCC[C@]2(C)[C@H]1C/C=C(\CO)C(=O)C(=O)O (some centres undefined)
inactive: Potency (C33A) | Potency (CAOV3) | Potency (CASKI) | Potency (Es-2) | Potency (HeLa) | Potency (Hek293T) | Potency (JEG-3) | Potency (OV90) | Potency (SKOV3) | Potency (Tov-21-G) | Potency (Tov112D)

CC(C)(C)CCN1C[C@@H]2C(CNC(=O)c3cc(Cl)cc(Cl)c3)[C@@H]2C1 (some centres undefined)
inactive: Potency (C33A) | Potency (CAOV3) | Potency (CASKI) | Potency (Es-2) | Potency (HeLa) | Potency (Hek293T) | Potency (JEG-3) | Potency (OV90) | Potency (PA-1) | Potency (Tov-21-G) | Potency (Tov112D)

C=CC1C(OC2OC(CO)C(O)C(O)C2O)OC=C(C(=O)OC)C1CC(=O)OCC1C(C)C(O)CC1C(CO)COC(=O)CC1C(C(=O)O)=COC(OC2OC(CO)C(O)C(O)C2O)/C1=C\C (centres undefined)
inactive: activity change, negative = cytotoxicity (C33A) 0.0118% [at 11.6 µM] | activity change, negative = cytotoxicity (CAOV3) 12.7% [at 11.6 µM] | activity change, negative = cytotoxicity (CASKI) 1.02% [at 11.6 µM] | activity change, negative = cytotoxicity (Es-2) -2.47% [at 11.6 µM] | activity change, negative = cytotoxicity (HeLa) 2.07% [at 11.6 µM] | activity change, negative = cytotoxicity (Hek293T) 1.07% [at 11.6 µM] | activity change, negative = cytotoxicity (JEG-3) 0.819% [at 11.6 µM] | activity change, negative = cytotoxicity (OV90) 16.4% [at 11.6 µM] | activity change, negative = cytotoxicity (PA-1) -12.5% [at 11.6 µM] | activity change, negative = cytotoxicity (Tov-21-G) -4.06% [at 11.6 µM] | activity change, negative = cytotoxicity (Tov112D) -1.58% [at 11.6 µM]

C1CCC[C@H]2CCCN3CC[C@@H](CCCCCC[C@@H]4CCCN5CC[C@@H](CC1)O[C@@H]45)O[C@@H]23
inactive: activity change, negative = cytotoxicity (C33A) 6.95% [at 0.155 µM] | activity change, negative = cytotoxicity (CAOV3) 1.15% [at 0.155 µM] | activity change, negative = cytotoxicity (CASKI) -13.7% [at 0.155 µM] | activity change, negative = cytotoxicity (Es-2) 2.67% [at 0.155 µM] | activity change, negative = cytotoxicity (HeLa) 18.4% [at 0.155 µM] | activity change, negative = cytotoxicity (Hek293T) 4.56% [at 0.155 µM] | activity change, negative = cytotoxicity (JEG-3) -9.47% [at 0.155 µM] | activity change, negative = cytotoxicity (OV90) -15.5% [at 0.155 µM] | activity change, negative = cytotoxicity (SKOV3) 0.0209% [at 0.155 µM] | activity change, negative = cytotoxicity (Tov-21-G) 5.89% [at 0.155 µM] | activity change, negative = cytotoxicity (Tov112D) 2.94% [at 0.155 µM]

C[C@H](C/C=C/C(C)(C)O)[C@H]1CC[C@@]2(C)[C@@H]3[C@@H](O[C@@H]4O[C@H](CO)[C@@H](O)[C@H](O)[C@H]4O)C=C4C(CC[C@H](O)C4(C)C)[C@]3(C=O)CC[C@]12C (some centres undefined)
inactive: Potency (C33A) | Potency (CAOV3) | Potency (CASKI) | Potency (Es-2) | Potency (HeLa) | Potency (Hek293T) | Potency (JEG-3) | Potency (OV90) | Potency (PA-1) | Potency (Tov-21-G) | Potency (Tov112D)

CC1(C)CC[C@]2(C(=O)O)CC[C@]3(C)C(=CCC4[C@@]5(C)CC[C@H](O[C@@H]6O[C@H](C(=O)O)[C@@H](O[C@@H]7OC[C@@H](O)[C@H](O)[C@H]7O)[C@H](O)[C@H]6O)C(C)(C)C5CC[C@]43C)C2C1O (some centres undefined)
inactive: Potency (C33A) | Potency (CAOV3) | Potency (CASKI) | Potency (Es-2) | Potency (HeLa) | Potency (Hek293T) | Potency (JEG-3) | Potency (OV90) | Potency (SKOV3) | Potency (Tov-21-G) | Potency (Tov112D)

Cc1[nH]c2ccccc2c1C1=C(NCCc2ccc(F)cc2)C(=O)N(C)C1=O
inactive: Potency (C33A) | Potency (CAOV3) | Potency (CASKI) | Potency (Es-2) | Potency (HeLa) | Potency (Hek293T) | Potency (JEG-3) | Potency (OV90) | Potency (SKOV3) | Potency (Tov-21-G) | Potency (Tov112D)

NC(=O)c1csc(C2OC(CO)C(O)C2O)n1 (centres undefined)
inactive: Potency (C33A) | Potency (CAOV3) | Potency (CASKI) | Potency (Es-2) | Potency (HeLa) | Potency (Hek293T) | Potency (JEG-3) | Potency (OV90) | Potency (SKOV3) | Potency (Tov-21-G) | Potency (Tov112D)

O=C(Nc1c(-c2cccs2)nc2ccccn12)c1ccc(Cl)cc1
inactive: Potency (C33A) | Potency (CAOV3) | Potency (CASKI) | Potency (Es-2) | Potency (HeLa) | Potency (Hek293T) | Potency (JEG-3) | Potency (OV90) | Potency (PA-1) | Potency (Tov112D)

Nc1nc2c(c(N3CCNCC3)n1)CCC1=C2[C@@H]2CCCC[C@@H]2O1
inactive: Potency (C33A) | Potency (CAOV3) | Potency (CASKI) | Potency (Es-2) | Potency (HeLa) | Potency (Hek293T) | Potency (JEG-3) | Potency (OV90) | Potency (SKOV3) | Potency (Tov-21-G) | Potency (Tov112D)
